FXN GAA850 act: increases GAA850 frataxin promoter reporter activity; 0.56% of 360,000 active; AID 540364; activation, % at 6 µM; HEK293 lucGAA850 FXN promoter luciferase reporter, 24 h; percent of 10 µM SAHA response;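 active means activation above the average of all compounds screened plus 3 SD, cutoff fixed separately per campaign, cut at about 7.5% in these data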;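 further: 0% = DMSO wells and 100% = 10 µM SAHA wells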
AI-2 QS modul: Vibrio harveyi AI-2 quorum sensing modulation; Vibrio harveyi JMH597 AI-2 luminescence/OD600 ratio, 9 h; hits give low values; strain lacks LuxN and CqsS sensors; 0 = neutral-control median; activity change, % at 7.5 µM; 0.4% of 300,000 active; AID 2094; in the data active means activity change below about -75%, passing the limit was not always enough; inconclusive means no clear call, values can overlap the other calls;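 further: luminescence divided by OD600 gain over 9 h not by final OD600 alone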
SMARCA2 act: activators of SMARCA2 function; 1% of 370,000 active; activation, % at 9.1 µM; MG213 cells, MMTV-luciferase reporter, dexamethasone, overnight; in the data active means activation above about 7.8%;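 further: 0% = vehicle wells and 100% = reference activator wells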
HSP90 refold inh: blocks HSP90-mediated luciferase refolding in reticulocyte lysate; inhibition, % at 5.6 µM; AID 1789; 0.91% of 290,000 active; Rabbit reticulocyte lysate, luciferase refolding luminescence, 3 h;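 active means inhibition above the screen-wide mean plus 3 SD, computed separately per campaign, cut at about 16% in these data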;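 further: 0% = DMSO wells and 100% = 60 µM geldanamycin wells; inhibitors lower the luminescence because luciferase stays unfolded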
PG9 binder: binds the HIV-1 gp120 antibody PG9; TR-FRET gp120-PG9 antibody binding; inhibition, % at 6.7 µM; 0.43% of 360,000 active; in the data active means inhibition above about 8.5%
HSF1 inh: HSF1 inhibition; NIH3T3-HGL HSE-luciferase, MG132-induced, luminescence 8 h; hits give low values; activity change, negative = inhibition, % at 7.5 µM (by protocol); 0.77% of 300,000 active;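 active means more than half of replicate wells show activity change below -50%, luminescence cut by over half; inconclusive means some wells, but at most half, below -50%; inactive means no replicate well below -50%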;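 further: luciferase reports HSF-1 transcriptional activity via heat shock element; 0% = median of DMSO wells and -100% = zero luminescence signal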
* hit, by the source's call. Compounds with a hit are over-represented: about 3.4% of the library has one in this group of screens.

What do the screens show for `COc1ccc(N2C(=O)c3n[nH]c(C)c3C2c2ccccc2)cc1` (stereo unspecified)?
SMARCA2 act: 0.4; PG9 binder: 1.9

Results for COc1ccc(-n2ncc3c(SCC(=O)OC(C)C)ncnc32)cc1 ?
FXN GAA850 act: -0.5; SMARCA2 act: -1.1; PG9 binder: 2.0

What do the screens show for `COc1cc2sc3ccc(C#CC4(O)CCCCC4)cc3c(=O)c2cc1OC`?
FXN GAA850 act: 3.4; AI-2 QS modul: 30.6; SMARCA2 act: 7.8*; PG9 binder: 1.0; HSF1 inh: -58.7*

Results for N=c1n(CCN2CCCCC2)c2ccccc2n1CC(=O)c1cccc([N+](=O)[O-])c1 ?
FXN GAA850 act: 1.8; AI-2 QS modul: 8.8; SMARCA2 act: 8.6*; HSP90 refold inh: 0.3; PG9 binder: -1.0; HSF1 inh: 1.2

What do the screens show for `CCOc1ccc(CCNC(=O)COC(=O)c2cc([N+](=O)[O-])ccc2N2CCOCC2)cc1OCC`?
FXN GAA850 act: 0.3; AI-2 QS modul: 47.6; SMARCA2 act: 0.4; HSP90 refold inh: -2.5; PG9 binder: -2.2; HSF1 inh: 24.9

How did C=C1C(=O)C2=CC1CCC(=O)C1(C)CCC(OC(C)=O)C(C)(C)C1CC2O (stereo unspecified) do in these assays?
FXN GAA850 act: -12.9; SMARCA2 act: -12.4; PG9 binder: 2.9; HSF1 inh: 88.5*

What do the screens show for `O=C(Cc1ncc(C(F)(F)F)cc1Cl)NCCc1ccccn1`?
FXN GAA850 act: -0.5; AI-2 QS modul: 6.3; SMARCA2 act: 7.9*; HSP90 refold inh: 1.3; PG9 binder: 1.2; HSF1 inh: 2.1

Results for CC(CCN1CCC(C(O)(c2ccccc2)c2ccccc2)CC1)Oc1cccc(Br)c1 (stereo unspecified) ?
SMARCA2 act: -4.3

What do the screens show for `CC(C)c1ccc(NC(=O)CNC(=O)Cn2cnc3ccccc3c2=O)cc1`?
FXN GAA850 act: 4.1; AI-2 QS modul: 16.1; SMARCA2 act: -0.1; HSP90 refold inh: 1.2; PG9 binder: -1.7; HSF1 inh: -82.6*

Results for O=C(O)CCC1(c2ccccc2)NC(=O)NC1=O (stereo unspecified) ?
FXN GAA850 act: -0.4; AI-2 QS modul: 13.9; SMARCA2 act: -1.7; HSP90 refold inh: 3.2; PG9 binder: -0.9; HSF1 inh: -5.9

What do the screens show for `Cc1cc(C(F)(F)F)c(C#N)c(SCC(=O)Nc2nc3ccccc3s2)n1`?
FXN GAA850 act: -8.1; AI-2 QS modul: 10.5; SMARCA2 act: -6.9; HSP90 refold inh: 29.9*; PG9 binder: -0.9; HSF1 inh: -73.2*

Results for CCOC(=O)[C@]12CCCCC/C=C\1N(CCc1ccc(Cl)cc1)C(=O)[C@H]2CC(=O)NCCc1ccccc1OC ?
SMARCA2 act: -4.3

How did Cc1cccc(OCC(O)Cn2c(=N)n(CCN3CCCCC3)c3ccccc32)c1 (stereo unspecified) do in these assays?
FXN GAA850 act: -4.2; AI-2 QS modul: 10.4; SMARCA2 act: 7.8*; HSP90 refold inh: 7.2; PG9 binder: -0.5; HSF1 inh: 6.0

Results for CCCCNC(=O)NC1(C(F)(F)F)Oc2ccccc2O1 ?
FXN GAA850 act: 1.7; AI-2 QS modul: -2.1; SMARCA2 act: -0.9; HSP90 refold inh: -4.1; PG9 binder: -1.0; HSF1 inh: -3.1

What do the screens show for `O=C(C(=O)N1CCC(Cc2ccccc2)CC1)c1cccs1`?
SMARCA2 act: -1.5; PG9 binder: -0.9

What do the screens show for `Cn1c(-c2nonc2N)nc2ccccc21`?
FXN GAA850 act: 1.5; AI-2 QS modul: 14.4; SMARCA2 act: 2.1; HSP90 refold inh: -4.2; PG9 binder: -1.7; HSF1 inh: -74.0*

How did Cc1ccc(Oc2ncc(CN3CCOCC3)s2)cc1 do in these assays?
FXN GAA850 act: 2.0; AI-2 QS modul: 24.7; SMARCA2 act: 4.5; HSP90 refold inh: 0.8; PG9 binder: -3.3; HSF1 inh: 5.7

How did O=C(N/N=C/c1ccccc1Cl)c1n[nH]c2c1CCCC2 do in these assays?
FXN GAA850 act: 1.4; AI-2 QS modul: 29.9; SMARCA2 act: 5.1; HSP90 refold inh: 20.1*; PG9 binder: -1.8; HSF1 inh: -66.5*

How did Cc1nc2c(C(=O)Nc3ccc(N4CCCC(O)C4)cc3)snc2c(=O)[nH]1 (stereo unspecified) do in these assays?
FXN GAA850 act: 4.3; AI-2 QS modul: 9.0; SMARCA2 act: -3.5; HSP90 refold inh: 0.3; PG9 binder: -4.9; HSF1 inh: 0.2

What do the screens show for `C=CCOc1ccc(/C=C2\SC(=S)N(NS(=O)(=O)c3ccccc3)C2=O)cc1`?
FXN GAA850 act: 1.9; AI-2 QS modul: -86.2*; SMARCA2 act: -0.9; HSP90 refold inh: -0.3; PG9 binder: -0.7; HSF1 inh: 9.6

How did CCCCC(=O)Nc1ccc(C(=O)Nc2nnc(COC)s2)cc1 do in these assays?
FXN GAA850 act: -3.1; AI-2 QS modul: 8.3; SMARCA2 act: 7.8*; HSP90 refold inh: 2.9; PG9 binder: -1.5; HSF1 inh: -5.0

How did CCOC(=O)C1=CCN(S(=O)(=O)c2ccc(Cl)cc2)C1c1cccc(Br)c1 (stereo unspecified) do in these assays?
SMARCA2 act: -2.9; PG9 binder: -0.4

How did Cc1cc(/C([O-])=C(/C(=S)Nc2ccccc2)[n+]2ccccc2)c(C)n1-c1ccccc1 do in these assays?
FXN GAA850 act: 5.5; AI-2 QS modul: 27.0; SMARCA2 act: -3.3; HSP90 refold inh: -2.5; PG9 binder: -0.2; HSF1 inh: -60.6*

What do the screens show for `O=C1COc2ccc(C(=O)COC(=O)Cc3ccc(F)cc3)cc2N1`?
FXN GAA850 act: 0.7; AI-2 QS modul: -81.8*; SMARCA2 act: 1.6; PG9 binder: -1.2; HSF1 inh: 0.3

What do the screens show for `CCN=C1NC(c2ccccc2C(F)(F)F)C(C(=O)OC)=C(C)N1C` (stereo unspecified)?
SMARCA2 act: 2.0; PG9 binder: 0.6

How did CCn1c(/C=C/c2ccc(F)cc2)nc2ccccc2c1=O do in these assays?
FXN GAA850 act: 1.6; AI-2 QS modul: -11.9; SMARCA2 act: -2.4; HSP90 refold inh: 1.8; PG9 binder: 0.2; HSF1 inh: -0.8

What do the screens show for `COc1ccc(C(=O)Nc2nnc(SCC(=O)Nc3ccc(NC(C)=O)cc3)s2)c(OC)c1`?
FXN GAA850 act: 0.0; AI-2 QS modul: 16.7; SMARCA2 act: 6.2; HSP90 refold inh: 12.2; PG9 binder: 1.1; HSF1 inh: 8.7

What do the screens show for `CCCCOCCCNC(=O)C[C@H]1C[C@@]2(C(=O)OC)C(=C[C@H](C(C)C)O[C@@H]2C2CC2)N(Cc2ccco2)C1=O`?
SMARCA2 act: -3.2

What do the screens show for `COc1ccc(CCOC(=O)c2ccc(NC(=O)CC#N)cc2)cc1`?
FXN GAA850 act: 2.6; AI-2 QS modul: 31.7; SMARCA2 act: 1.0; HSP90 refold inh: -2.9; PG9 binder: -1.8; HSF1 inh: 0.9

What do the screens show for `O=C(C1=C[C@H](c2ccc(Br)cc2)C[C@H](OCCCCO)O1)N1CCN(Cc2ccc3c(c2)OCO3)CC1`?
FXN GAA850 act: 0.7; AI-2 QS modul: 26.5; HSP90 refold inh: 0.5; HSF1 inh: -53.7*

Screens deposited in PubChem by several laboratories.
